Compound activity from PubChem.
Hits are enriched below; roughly 7.3% of the tested compounds scored in any of these assays.
Vaccinia Venus: inhibitors of vaccinia virus (Venus reporter). Potency, µM (top dose mostly 36.5 µM), inactives show top-dose activity change, negative = inhibition, actives largely listed as inhibitors. 330,000 compounds, 0.46% hits. Vaccinia virus Venus reporter expression, fluorescence. AID 720580; calls by dose curve; tested in A549 cells; also: potency is read from the fitted curve at half-maximal effect; nearly all actives have a fitted effect of over 30% in size
HCMV antiviral: blocks human cytomegalovirus replication. HFF cells, HCMV-luciferase reporter, 72 h; active compounds read low. activity change, negative = inhibition, % at 57.5 µM. 410,000 compounds, 4.5% hits. AID 1259415; in the data active = activity change below about -60%; inconclusive = no clear call, values can overlap the other calls; inactive = above about -39%
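Cell-based, HFFs, 1000 cells/well, 16 h 37C; cpds in DMSO + HCMV-luc, MOI 1 PFU/cell; 72 h 37C; OneGlo luminescence after 5 min RT; norm. to buffer vs Salinomycin 10uM.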
VACV mCherry inh: vaccinia inhibition (mCherry reporter) | Vaccinia virus mCherry reporter infection, fluorescence | Potency, µM (top dose mostly 36.5 µM), for inactives: top-dose activity change, negative = inhibition, most hits filed as inhibitors | 310,000 compounds, 0.63% hits; calls by dose curve; tested in A549 cells; also: potency is read from the fitted curve at half-maximal effect; nearly all actives have a fitted effect of over 35% in size
FMDV inh: antivirals against foot and mouth disease virus. FMDV antiviral cell-based qHTS. Potency, µM (top dose mostly 57.9 µM), for inactives: at the top dose activity change, negative = inhibition, usual class: inhibitors. 410,000 compounds, 1.2% hits. AID 1159524; calls by dose curve; tested in HEK293T cells; also: read-out not given here; potency is read from the fitted curve at half-maximal effect; nearly all actives have a fitted effect of over 45% in size
HCV inh: inhibitors of hepatitis C virus infection; Huh7.5.1 HCVcc-Cre infection, luciferase reporter, 44 h; Potency, µM (doses to about 41.8 µM), for inactives: at the highest dose activity change, negative = inhibition, usual class: inhibitors; 340,000 compounds, 3.4% hits; active = well fitted inhibition curve with a large enough effect; inconclusive = small, poorly fitted or top-dose-only effect, or another doubt; inactive = no such curve, though single readings can be large or run the other way; also: potency is read from the fitted curve at half-maximal effect
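Luciferase read-out (15 sec integration) after a 15 min room-temperature substrate step quantifies HCVcc-Cre infection. Cells, 1,000 per well, had compound added 4 h post-plating, then virus at ~0.5 moi, and were cultured 44 h.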
The depositor's hits bear a star; ! = not active in a repeat; [ ] = remark or other dose. % is scaled to controls: 0 for no effect and ±100 for the full control effect.

How did Cc1nc(NC(=O)/C=C/c2ccccc2)n[nH]1 do in these assays?
Vaccinia Venus: -4%; HCMV antiviral: -96*; VACV mCherry inh: -1%; FMDV inh: inconclusive; HCV inh: inconclusive

How did COc1ccc(CCn2c(SCC(=O)Nc3cc(C)on3)nc3ccccc3c2=O)cc1OC do in these assays?
Vaccinia Venus: -11%; HCMV antiviral: 19; VACV mCherry inh: -14%; FMDV inh: inconclusive; HCV inh: 14%

How did COc1ccccc1C(=O)Nc1ccc(C(=O)OCc2cc(=O)n3ccsc3n2)cc1 do in these assays?
Vaccinia Venus: -2%; HCMV antiviral: -10; VACV mCherry inh: -12%; FMDV inh: -28%

How did CC(Sc1nc2c(c(=O)[nH]1)CCCC2)C(=O)Nc1cc(C(F)(F)F)ccc1Cl (centres undefined) do in these assays?
Vaccinia Venus: 7%; HCMV antiviral: 3; VACV mCherry inh: -7%; FMDV inh: -6%

What do the screens show for `COc1ccc(OC)c(C(=O)/C=C/c2cccnc2)c1`?
Vaccinia Venus: -25%; HCMV antiviral: -100*; VACV mCherry inh: inconclusive; FMDV inh: inconclusive; HCV inh: inconclusive

How did CCOC(=O)C1=C(CN2CCN(c3cc(C)ccc3C)CC2)NC(=O)NC1c1ccc(Cl)cc1 (centres undefined) do in these assays?
Vaccinia Venus: -8%[7.34 µM]; HCMV antiviral: -80*; VACV mCherry inh: -5%[7.34 µM]; FMDV inh: 0%

How did CCOc1ccc(CCNC(=O)Cc2ccc(NC(=O)N3CCSc4ncccc43)cc2)cc1 do in these assays?
Vaccinia Venus: -11%; HCMV antiviral: inconclusive; VACV mCherry inh: -10%; FMDV inh: 0%

What do the screens show for `CC(=O)c1cccc(NC(=O)COc2nsnc2N2CCOCC2)c1`?
Vaccinia Venus: -13%; HCMV antiviral: 26; VACV mCherry inh: -13%; FMDV inh: inconclusive; HCV inh: -11%

Results for CN(C)c1cc[n+](CC(=O)Nc2ccc(Cl)c([N+](=O)[O-])c2)cc1 ?
Vaccinia Venus: -8%; HCMV antiviral: -96*; VACV mCherry inh: inconclusive; FMDV inh: -5%; HCV inh: 8%

Results for COCCNc1nc2cc(-c3ccc(C)cc3)sc2c(=O)n1C ?
Vaccinia Venus: -11%; HCMV antiviral: 90; VACV mCherry inh: -5%; FMDV inh: 52%

How did CCC(COC)NC(=O)c1cnn(-c2ncc3c(n2)-c2ccccc2CCC3)c1C (centres undefined) do in these assays?
Vaccinia Venus: -17%; VACV mCherry inh: -2%; FMDV inh: -6%

Results for Cc1ccccc1C(=O)NNC(=S)Nc1cccc(C(F)(F)F)c1 ?
Vaccinia Venus: inconclusive; HCMV antiviral: -13; VACV mCherry inh: inconclusive; FMDV inh: 13%; HCV inh: inconclusive

What do the screens show for `CNC(=O)c1sc(N2N=C3/C(=C/c4ccccc4)CCCC3C2c2ccccc2)nc1C` (centres undefined)?
HCMV antiviral: -39; FMDV inh: inconclusive; HCV inh: 10µM*

How did Cc1ccccc1C(=O)O/N=C(\N)Cc1cccs1 do in these assays?
Vaccinia Venus: -20%; HCMV antiviral: -62*; VACV mCherry inh: inactive; FMDV inh: 2%; HCV inh: inconclusive

How did Cn1cnc([N+](=O)[O-])c1Oc1cccc2ccccc12 do in these assays?
Vaccinia Venus: inconclusive; HCMV antiviral: 11; VACV mCherry inh: -28%; FMDV inh: 28µM*; HCV inh: inconclusive

How did CCCc1cc(=O)[nH]c(SCC(=O)Nc2nc(-c3ccccc3)cs2)n1 do in these assays?
Vaccinia Venus: -3%; HCMV antiviral: -34; VACV mCherry inh: -4%; FMDV inh: -15%; HCV inh: 2%

Results for N#Cc1cc(S(=O)(=O)c2ccccc2)c(N)[nH]c1=O ?
HCMV antiviral: 56; FMDV inh: -13%; HCV inh: 5%

What do the screens show for `CCSc1ncnc2sc3c(c12)CCC3`?
HCMV antiviral: -4; FMDV inh: -10%; HCV inh: 25µM*

Results for CC(=O)c1ccc(NC(=O)c2ccc(-n3cnnn3)cc2)cc1 ?
Vaccinia Venus: -2%; HCMV antiviral: -35; VACV mCherry inh: 0%; FMDV inh: -13%; HCV inh: inconclusive
